APE1 inh: qHTS Assay for Inhibitors of the Human Apurinic/apyrimidinic Endonuclease 1 (APE1); recombinant APE1, TAMRA/BHQ-2 abasic DNA cleavage fluorescence; AID 2517, 2012; hit rate 0.35% among 350,000; Potency, µM (titrated, usually from 65.8 µM), without a hit: at the top dose activity change, negative = inhibition, hits mostly inhibitors; DNA repair nuclease/redox regulator APEX1 (Homo sapiens), P27695;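 further: plate controls were vehicle for no effect and reference inhibitor for full effect; nearly all actives have a fitted effect of over 55% in size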
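Step 1: APE1 (0.75 nM) with compound, 15 min RT. Step 2: add 50 nM fluorophore/quencher THF duplex. Step 3: three fluorescence reads 60 s apart (525/598 nm); read 3 minus read 1 = reaction progress.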
RGS4 inhibitor: Inhibitors of Regulator of G Protein Signaling (RGS) 4: qHTS | Regulator of G-protein signaling 4 (Homo sapiens), P49798 | Transcreener GDP fluorescence polarization, RGS4-accelerated GTP hydrolysis | Potency, µM (highest dose often 114 µM), for inactives: at the top dose activity change, negative = inhibition, hits mostly inhibitors | hit rate 0.039% among 390,000; further: nearly all actives have a fitted effect of over 75% in size
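MLSMR compounds (23 nl, pin-transferred) preincubated 10 min at room temperature with a 500nM (2x) first reagent, then RGS4 at 900nM (2x) plus Transcreener GDP mix added; fluorescence polarization (620/688 nm) read before and after 90 min at 30 °C.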
TDP1 inh: qHTS Assay for Inhibitors of Tyrosyl-DNA Phosphodiesterase (TDP1); hit rate 0.28% among 350,000; Potency, µM (titrated, usually from 130 µM), for the others: at the top dose activity change, negative = inhibition, actives largely listed as inhibitors; recombinant TDP1, AlphaScreen DNA substrate cleavage; AID 485290, 2010; further: nearly all actives have a fitted effect of over 40% in size
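Signal: AlphaScreen proximity between streptavidin donor and anti-FITC acceptor beads on intact substrate. Reaction: Tdp1 1 nM, substrate 15 nM final, 5 min RT after 15 min compound preincubation.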
GCN5L2 inh: qHTS Assay for Inhibitors of GCN5L2; Histone acetyltransferase KAT2A (Homo sapiens), Q92830; GCN5L2 HAT assay, ThioGlo1 CoA-SH fluorescence; Potency, µM (titrated, usually from 58.9 µM), for the others: top-dose activity change, negative = inhibition, usual class: inhibitors; hit rate 0.21% among 390,000; AID 504327, 2011
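Free CoA generated was detected with ThioGlo1 (50uM) fluorescence at Ex340nm/Em540nm, read immediately and after 20 min at room temperature. Enzyme, 20 nM in HEPES pH 7.5 buffer, saw compounds 15 min before adding 75uM H3(1-25) peptide and 70uM acetyl-CoA.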
RECQ1 inh-1: qHTS Assay for Inhibitors of RecQ-Like Dna Helicase 1 (RECQ1); ATP-dependent DNA helicase Q1 (Homo sapiens), P46063; RECQ1 DNA unwinding, red fluorescence kinetic read; Potency, µM (series often up to 57.3 µM), for inactives: at the highest dose activity, negative = inhibition, hits mostly inhibitors; hit rate 0.54% among 240,000; AID 2549, 2010;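 further: plate controls were vehicle for no effect and no enzyme for full effect; nearly all actives have a fitted effect of over 30% in size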
Target sequence (P46063 whole entry, looked up): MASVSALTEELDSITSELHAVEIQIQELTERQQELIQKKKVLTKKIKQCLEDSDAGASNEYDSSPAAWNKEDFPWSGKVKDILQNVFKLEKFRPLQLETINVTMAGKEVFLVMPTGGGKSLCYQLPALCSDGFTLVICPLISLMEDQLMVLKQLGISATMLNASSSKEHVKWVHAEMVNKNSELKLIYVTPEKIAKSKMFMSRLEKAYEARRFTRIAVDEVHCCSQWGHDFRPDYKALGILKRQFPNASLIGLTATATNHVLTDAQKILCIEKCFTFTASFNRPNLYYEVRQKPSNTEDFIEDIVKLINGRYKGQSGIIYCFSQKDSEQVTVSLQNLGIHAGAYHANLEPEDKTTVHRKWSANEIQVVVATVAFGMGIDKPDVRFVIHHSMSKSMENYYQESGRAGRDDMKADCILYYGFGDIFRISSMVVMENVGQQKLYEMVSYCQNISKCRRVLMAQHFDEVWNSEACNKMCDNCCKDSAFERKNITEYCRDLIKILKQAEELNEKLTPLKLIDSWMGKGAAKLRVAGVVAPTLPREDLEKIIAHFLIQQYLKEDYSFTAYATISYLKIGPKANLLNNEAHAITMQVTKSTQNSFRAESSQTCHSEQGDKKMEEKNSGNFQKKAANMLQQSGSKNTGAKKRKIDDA
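50 nM RECQ1T1 preincubated 15 min with compound in Tris pH 8.0 buffer with MgCl2, DTT, Tween-20 and 2.5 ug/ml poly(dI-dC); started with 200 nM TAMRA/BHQ-2 forked duplex and 2 mM ATP. Unwinding read as fluorescence (525/598 nm), two reads 2 h apart.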
BLM inh-1: qHTS Assay for Inhibitors of Bloom's syndrome helicase (BLM). AID 2528, 2010. Potency, µM (top dose mostly 56.1 µM), for inactives: top-dose activity change, negative = inhibition, usual class: inhibitors. RecQ-like DNA helicase BLM (Homo sapiens), P54132. hit rate 0.2% among 350,000. recombinant BLM DNA unwinding, fluorescence dequenching;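 further: plate controls were vehicle for no effect and no enzyme for full effect; nearly all actives have a fitted effect of over 35% in size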
BLM inh-2: qHTS Confirmation Assay for Inhibitors of Bloom's syndrome helicase (BLM) | shares compounds with BLM inh-1 | BLM DNA unwinding, fluorescence quenching, biochemical | Potency, µM, for inactives: max response, negative = inhibition, hits mostly inhibitors | hit rate 40% among 220 | AID 2585, 2010;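 further: strand separation dequenches TAMRA so unwinding raises red fluorescence; series mostly up to about 69 µM; nearly all actives have a fitted effect of over 45% in size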
RECQ1 conf: Confirmation qHTS Assay for Inhibitors of RecQ-Like Dna Helicase 1 (RECQ1); shares compounds with RECQ1 inh-1; Potency, µM (titrated, usually from 229 µM), inactives show top-dose activity change, negative = inhibition, most hits filed as inhibitors; RECQ1 helicase DNA unwinding, fluorescence; hit rate 28% among 610; further: nearly all actives have a fitted effect of over 45% in size
RECQ1 ADP FP: Counterscreen for RECQ1 Inhibitors: ADP Fluorescence Polarization Displacement Assay. shares compounds with RECQ1 inh-1. ADP fluorescence polarization displacement counterscreen. Potency, µM (highest dose often 228 µM), without a hit: at the top dose activity change, negative = inhibition, most hits filed as inhibitors. hit rate 27% among 530. AID 2711, 2010; further: nearly all actives have a fitted effect of over 45% in size
RECQ1 inh-2: Confirmation qHTS Assay for Inhibitors of RecQ-Like Dna Helicase 1 (RECQ1) - Round 2 Cherry Picks; shares compounds with RECQ1 inh-1; recombinant RECQ1 DNA unwinding, red fluorescence; Potency, µM (series often up to 119 µM), for inactives: at the top dose activity, negative = inhibition, most hits filed as inhibitors; hit rate 15% among 1,100; further: nearly all actives have a fitted effect of over 50% in size
Numbers without * were called inactive; i = inactive; u = inconclusive; x = no result shown; [ ] = dose if it differs, or a comment. Only some compounds are listed: those with a hit (about 0.87% of all), similar ones and a draw of the others. The call rests on the fitted dose curve; in most records, active means well fitted curve in the direction sought with a large enough effect; inconclusive means small, poorly fitted or top-dose-only effect, or another doubt; inactive means no such curve, though single readings can be large; an effect the other way counts as inactive or inconclusive. Unless noted, on the % scale 0 is the no-effect control and ±100 the full control effect; potency means the concentration at half of the fitted maximal effect.

SMILES	APE1 inh	RGS4 inhibitor	TDP1 inh	GCN5L2 inh	RECQ1 inh-1	BLM inh-1	BLM inh-2	RECQ1 conf	RECQ1 inh-2	others
Cc1ccc(SCC(=O)c2ccc(CC(=O)O)s2)cc1	-12%	-3%	x	-23%	25µM*	25µM*	u	x	7%
C=C1C=C(C(F)F)n2ncc(C(=O)NCc3ccccc3C(F)(F)F)c2N1	-28%	x	x	x	x	x	x	x	x
Cc1ccc(C)n1-c1ccc(N2CCOCC2)nc1	-4%	-21%	11%	-3%	u	-12%	x	x	-8%
O=C(O)C1Nc2c(O)cccc2C2C=CCC12 (stereo not drawn)	3.5µM*	u	x	-2%	4µM*	4.5µM*	5.4µM*	u	x
COc1ccc(NS(=O)(=O)c2cccc(C(=O)NCC3(N4CCCCC4)CCCCC3)c2)cc1	12%	36%	1%	4%	x	x	x	x	x
CCOC(=O)c1sc2nc3c(SCC(=O)O)cc(C(=O)c4cc(F)ccc4O)cn3c(=O)c2c1C	8.9µM*	u	35µM*	-25%	u	22µM*	32µM*	x	7%
COc1ccc(Br)cc1CNc1ccc(O)cc1	-9%	u	12%	1%	28µM*	20µM*	-3%	x	-12%
CN(CCC#N)C(=O)COC(=O)c1c2c(nc3ccccc13)/C(=C/c1ccco1)CC2	14µM*	u	x	u	16µM*	14µM*	u	x	u
O=C(NCc1ccco1)c1c2c(nc3ccccc13)CCC2	u	-44%[11.4 µM]	x	-10%	28µM*	18µM*	u	x	u
CCOc1ccccc1CNc1ccc(O)cc1	-19%	u	5%	-4%	20µM*	28µM*	-9%	10%[114 µM]	1%	RECQ1 ADP FP=56µM*
O=c1c(-c2cc(F)cc(F)c2)nc2cnc(N3CCNCC3)nc2n1Cc1ccc(F)cc1	u	x	x	-21%	u	35µM*	u	x	u
Cc1[nH]c2ccccc2c1/C=N/NC(=O)c1cccc([N+](=O)[O-])c1	-11%	-36%	5%	-8%	1.6µM*	-8%	u	u	x	RECQ1 ADP FP=41%[91.9 µM]
CCOc1ccc(C(=O)Nc2ccc(-c3nc4ccccc4[nH]3)cc2)cc1[N+](=O)[O-]	0%	u	x	-3%	7.9µM*	-15%	u	u	u
O=C(CSc1nc(-c2ccccc2)nc2c1Cc1ccccc1O2)Nc1ccc(C(=O)O)cc1	1%	u	4.5µM*	28µM*	8.9µM*	10µM*	13µM*	4%[69.1 µM]	x
CNc1oc(-c2cccc(Br)c2)nc1C#N	25%	x	x	x	x	x	x	x	x
O=C(c1ccncc1)N1CCN(C2CCCCC2)CC1	0%	-21%	-2%	21%	-7%	-2%	x	x	x
Cc1nc2cc(-c3ccsc3-n3c(C)ccc3C)[nH]n2c(=O)c1Cl	u	u	x	u	2.8µM*	16µM*	u	40µM*	u	RECQ1 ADP FP=32µM*
COc1ccc(-c2cc(C(=O)Nc3c(C)nn(Cc4ccc(F)cc4)c3C)no2)cc1OC	x	-6%	2%	2%	x	-4%	x	x	x
Cc1cc(C(=O)COC(=O)c2cccn2C)c(C)n1Cc1ccco1	u	-12%	3%	-18%	u	-18%	x	x	-18%
COc1ccccc1CNC(=O)COC(=O)c1cc(-c2ccco2)nc2ccccc12	11µM*	u	x	-29%	u	11µM*	18µM*	x	u
COc1cccc(C2CN(c3ccc(F)cc3F)N=C2c2cccs2)c1OC (stereo not drawn)	-7%	11%	u	-12%	-7%	-5%	x	x	x
O=C(N/N=C/c1cccc(F)c1)c1cc(-c2ccco2)nc2ccccc12	4.5µM*	-22%[11.4 µM]	x	u	22µM*	11µM*	5.8µM*	28µM*	x	RECQ1 ADP FP=u
O=C(Nc1ccc(S(=O)(=O)Nc2nccs2)cc1)c1ccc(=O)[nH]c1	u	-8%	u	-5%	u	-28%	x	x	u
Cc1ccc(-c2nc3c(c(SCC(=O)Nc4cccc(C(=O)O)c4)n2)Cc2cccc(C)c2O3)cc1	1.9µM*	-39%	x	u	x	4.5µM*	14µM*	6.5µM*	x
COc1ccc(C2c3c(N)nc(Cc4ccccc4)nc3Oc3ccc4ccccc4c32)cc1OC (stereo not drawn)	x	x	2%	x	x	x	x	x	x
Clc1ccccc1-c1nnc2sc(-c3ccco3)nn12	5%	-1%	5%	-10%	-5%	2%	x	x	x
Cc1cc(-c2nc3c4c5c(sc4[nH]c(=O)n3n2)CCC5)c(C)o1	u	u	u	u	13µM*	14µM*	11µM*	18µM*	u	RECQ1 ADP FP=u
COc1ccc(NC(=O)CN(c2ccccc2)S(=O)(=O)N(C)C)cc1OC	u	-8%	-11%	2%	u	-2%	x	x	u
CCOc1ccc([N+](=O)[O-])cc1CNC1CCCCCCC1	-3%	0%	3%	-2%	x	5%	x	x	x
O=C(COC(=O)c1cc2c(s1)CCCC2)Nc1ccc(Cl)cn1	3%	-3%[11.4 µM]	1%	-4%	-4%	-2%	x	x	x
